Sm TGR block: S. mansoni TGR enzyme inhibition | AID 485364 | 360,000 compounds, 3% hits | purified TGR, DTNB reduction, TNB absorbance 405 nm | Potency, µM (top dose mostly 114 µM), for the others: at the highest dose activity change, negative = inhibition, usual class: inhibitors; further: nearly all actives have a fitted effect of over 60% in size
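First, TGR (20 nM dispensed) and NADPH were mixed with compound. Second, a 15 min room-temperature incubation followed. Third, further NADPH and then DTNB were added to start the reaction. Finally, TNB absorbance was monitored kinetically.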
Tb PYK inh: blocks Trypanosoma brucei pyruvate kinase; AID 624173; 410,000 compounds, 0.12% hits; Potency, µM (highest dose often 76.8 µM), for the others: top-dose activity, negative = inhibition, most hits filed as inhibitors; TbPYK enzyme, Kinase-Glo Plus ATP luminescence, 45 min; further: nearly all actives have a fitted effect of over 50% in size
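Activity of T. brucei pyruvate kinase was followed by Kinase-Glo Plus luminescence after the enzyme reacted 45 min at room temperature with 130 uM ADP (final) and substrate. Test compounds were added before ADP at multiple concentrations.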
LmPK inhibitor: LmPK (Leishmania mexicana) enzyme inhibition | Potency, µM (series often up to 57.5 µM), for the others: at the top dose activity change, negative = inhibition, actives largely listed as inhibitors | Q27686 | AID 1721 | purified LmPK, Kinase-Glo ATP luminescence, 1 h | 290,000 compounds, 0.37% hits
Target sequence (Q27686 whole entry, looked up): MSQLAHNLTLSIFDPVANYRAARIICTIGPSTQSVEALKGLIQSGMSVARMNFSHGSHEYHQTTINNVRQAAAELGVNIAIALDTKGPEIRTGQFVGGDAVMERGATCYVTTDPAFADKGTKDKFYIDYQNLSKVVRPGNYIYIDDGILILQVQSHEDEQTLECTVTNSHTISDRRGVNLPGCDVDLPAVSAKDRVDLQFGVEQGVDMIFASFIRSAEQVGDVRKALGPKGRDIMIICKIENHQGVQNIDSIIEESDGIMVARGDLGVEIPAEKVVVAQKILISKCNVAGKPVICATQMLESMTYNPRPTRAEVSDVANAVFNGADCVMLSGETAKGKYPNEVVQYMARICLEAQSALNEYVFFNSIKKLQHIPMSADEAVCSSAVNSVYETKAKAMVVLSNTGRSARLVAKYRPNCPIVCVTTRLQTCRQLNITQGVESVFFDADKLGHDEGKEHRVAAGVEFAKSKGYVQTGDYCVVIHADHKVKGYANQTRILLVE
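Purified LmPK (0.1 nM) converted ADP (0.1 mM) to ATP with PEP (0.5 mM) in imidazole buffer pH 7.2 with KCl and MgCl2, 1 h at room temperature. ATP was read by Kinase-Glo luminescence; data normalized to uninhibited and no-enzyme controls.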
AMA1 RON2 block: disrupts binding of P. falciparum AMA1 to RON2 | AlphaScreen AMA1-biotinylated RON2 peptide binding | 360,000 compounds, 0.2% hits | Potency, µM (highest dose often 58.2 µM), inactives show top-dose activity change, negative = inhibition, hits mostly inhibitors | AID 720542;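 further: 0% = vehicle wells and -100% = peptide control; nearly all actives have a fitted effect of over 45% in size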
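AMA1 (3D7) with his tag at 25 nM final met compounds first, then biotinylated RON2 peptide at 25 nM; detection used donor plus acceptor beads, 10 µg/mL apiece, read by AlphaScreen after 30 min at room temperature.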
RE007 growth inh: less growth of the S. pombe RE007 Vpr strain. S. pombe RE007 Vpr strain, BacTiter-Glo ATP luminescence, 24 h. Potency, µM (highest dose often 92.2 µM), for the others: at the top dose activity change, negative = less growth, usual class: inhibitors. 360,000 compounds, 0.21% hits. AID 651644; active means well fitted falling curve with a large enough effect; inconclusive means small, poorly fitted or top-dose-only effect; inactive means no such curve, though single readings can be large or run the other way; further: nearly all actives have a fitted effect of over 50% in size
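Fission yeast strain RE007, carrying one chromosomally integrated HIV-1 vpr copy, was seeded at OD 0.01 in PMG+AL medium with 23 nL pinned compound. After 24 h at 30 °C and 99% humidity, viability was read by BacTiter-Glo luminescence.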
* = called active by the depositor; ? = inconclusive; . = no result shown; [ ] = dose if it differs, or a comment. Rows were chosen to be rich in hits. Some 3.2% of all compounds tested hit in one or more screens of this group. Unless noted, the call rests on the fitted dose curve; in most records, active means well fitted curve in the direction sought with a large enough effect; inconclusive means small, poorly fitted or top-dose-only effect, or another doubt; inactive means no such curve, though single readings can be large; an effect the other way counts as inactive or inconclusive. Unless noted, on the % scale 0 is the no-effect control and ±100 the full control effect; potency means the concentration at half of the fitted maximal effect.

SMILES	Sm TGR block	Tb PYK inh	LmPK inhibitor	AMA1 RON2 block	RE007 growth inh
O=c1c(CCc2ccccc2)nc2cnc(N3CCNCC3)nc2n1CCc1ccccc1	.	-8%	.	.	.
Cc1nn(C)c(C)c1CS(=O)(=O)c1ccccc1	22µM*	1%	4%	-5%	-19%
COc1cc(Nc2ccc(C)cc2)c([N+](=O)[O-])nc1[N+](=O)[O-]	25µM*	-1%	2%	10%	-8%
CC(=O)N1CCN(C(=O)CCc2nnc(CCCCc3ccccc3)o2)CC1	45µM*	1%	7%	8%	5%
CCc1ccc(N=C2NC(=O)CC(C(=O)Nc3ccc(OC)cc3)S2)cc1 (stereo not drawn)	-1%	-3%	.	.	.
O=C(NCC1CCCO1)NC1(C(F)(F)F)Oc2ccccc2O1 (stereo not drawn)	?	-15%	2%	-6%	6%
CCc1cc(OC)c(CC(C)N)cc1OC (stereo not drawn)	.	-6%[157 µM]	.	.	.
CCCSc1ncc(Cl)c(C(=O)N(Cc2ccc(N(C)C)cc2)C2CCS(=O)(=O)C2)n1 (stereo not drawn)	-3%	4%	.	.	.
N#CCCn1c(=O)c(-c2ccccc2)nc2cnc(OCc3ccccc3)nc21	.	-7%	.	.	.
CC(C)=CCc1c(O)ccc2c1OC(c1ccc(O)c(O)c1)CC2=O (stereo not drawn)	56µM*	-11%	3%	-22%	3%
COc1ccc(N2C(=O)/C(=C/c3ccc(N(C)C)o3)C(=O)NC2=S)cc1	?	?	2%	37%	0%
CNC(=O)c1c(NC(=O)c2cc(=O)c3ccccc3o2)sc2c1CCC2	-1%	-4%	.	.	.
CC(=O)NC(c1ccc(Cl)cc1)c1ccc2cccnc2c1O (stereo not drawn)	.	-2%	.	-19%	?
Cc1cccc(C)c1NC(=O)/C(=C/c1ccco1)c1ccccc1	32µM*	-13%	-25%	-10%	2%
O=C(O)C1=C[C@@H](c2ccc(Br)cc2)C[C@@H](OCc2ccc(CO)cc2)O1	40µM*	-2%	0%	2%	7%
CCn1c(=O)cc(OCC(=O)NCc2ccc(F)cc2Cl)c2ccccc21	-3%	0%	.	.	.
COc1ccccc1N1C(=O)c2ccc(C(=O)Nc3ccc(C(=O)O)cc3)cc2C1=O	89µM*	-3%	0%	-3%	2%
COc1cccc(N2CCN(C(=O)C3CCN(S(=O)(=O)c4cn(C)cn4)CC3)CC2)c1	23%	-3%	.	.	.
CCn1c(C)nc2cc(C(=O)NNC(=O)c3ccc(C)cc3)ccc21	2%	?	.	1%	-19%
CCOc1cc(CNc2ccc(N3CCCC3)cc2)cc(Cl)c1OC	25µM*	?	-5%	20µM*	?
CCOC(=O)c1ccc(N2C(=O)c3[nH]nc(-c4ccc(OC)cc4)c3C2c2ccc(C)cc2)cc1 (stereo not drawn)	5%	-8%	.	.	.
O=C(CCN1CCN(C(=O)c2ccccc2)CC1)c1ccc(Br)cc1	0.32µM*	0%	-2%	5%	28µM*
Cc1cccc(-c2nc3c(c(SCC(=O)N4CCOCC4)n2)Cc2c(CO)cnc(C)c2O3)c1	22µM*	7%	14%	0%	9%
Cc1ccc(O)c(NC2=C(Cl)C(=O)N(Cc3ccccc3)C2=O)c1	.	35µM*	-9%	22%	4%
Cc1cccc(C(=O)NN2C(=O)C3C(c4ccccc4)C=CC(c4ccccc4)C3C2=O)c1 (stereo not drawn)	-7%	3%	2%	-5%	0%
SMILES	Sm TGR block	Tb PYK inh	LmPK inhibitor	AMA1 RON2 block	RE007 growth inh
COc1ccc(NC(=O)/C(C#N)=C\c2ccc(N3CCOCC3)o2)cc1	45µM*	-13%	-7%	-13%	-10%
C#CCOCCOCCOCCNc1nc(N2CCN(C(=O)CCCCCCCCCCNC(=O)[C@H](CCCCN)n3cc(CCO)nn3)CC2)nc(N2CCN(C(=O)CCCCCCCCCCNC(=O)[C@H](CCCCN)n3cc(C[C@@H](C)CC)nn3)CC2)n1	50µM*	-5%	.	?	8%
Cc1cccc(N(Cc2ccccc2)C(=O)CCl)c1	14µM*	5%	-1%	16%	7%
Cc1ccc(-c2cc(C(=O)N(C)CC(=O)Nc3ccccc3Br)c3ccccc3n2)o1	16µM*	-6%	.	3%	-6%
CCCCCCCC(=O)CC[C@H]1[C@@H](C/C=C/CCCC(=O)OC(C)C)[C@@H](O)C[C@H]1O	.	-8%	.	.	.
COc1ccc(CNC(=O)C(c2ccco2)N(Cc2cccs2)C(=O)Cc2cccs2)cc1 (stereo not drawn)	?	-1%	1%	-1%	4%
O=C(NC(=S)Nc1ccc2[nH]c(=O)[nH]c2c1)c1cccc(F)c1	2.8µM*	0%	3%	22%	-14%
Oc1ccccc1C(Nc1nccs1)c1ccc2cccnc2c1O (stereo not drawn)	1.3µM*	2%	-4%	-21%	3%
CCOc1ccc(C(C)=O)cc1N1C(=O)C2C3C=CC(O3)C2C1=O (stereo not drawn)	0.71µM*	?	?	6%	?
C=CCOc1cccc(C2C(C(=O)c3ccco3)=C(O)C(=O)N2Cc2ccco2)c1 (stereo not drawn)	32µM*	-3%	-5%	-21%	-2%
COc1ccc2c(c1)c1ncn(Cc3ccco3)c(=O)c1n2C	40µM*	1%	-1%	1%	1%
COc1cccc(NC(=O)C2CCN(c3nc4ccccc4nc3C(F)(F)F)CC2)c1	6%	0%	.	.	.
CCNC(=S)Nc1cccc(S(=O)(=O)Nc2ccccc2OC)c1	1.8µM*	2%	7%	-5%	23%
O=C(NCC(=O)N(c1ccc2c(c1)OCO2)C(C(=O)NC1CCCC1)c1ccncc1)c1ccco1 (stereo not drawn)	?	?	10%	40µM*	-16%
O=C(NN1C(=O)C2C3C=CC(O3)C2C1=O)c1cccc(Br)c1 (stereo not drawn)	22µM*	-10%	0%	5%	-11%
CNC(=O)c1c(NC(=O)c2nc(SCc3ccc(C)cc3)ncc2Cl)sc2c1CCCC2	-1%	-4%	.	.	.
Cc1ccc(CNS(=O)(=O)c2ccc(CN3C(=O)c4cccnc4C3=O)cc2)o1	20µM*	0%	8%	13%	7%
COc1ccc2c(C)nc(Nc3nc(C)cc(C)n3)nc2c1	11µM*	?	3%	12%	3%
Cc1ccc(CN2CCC(Oc3ccc(C(=O)NCc4ccccn4)cc3)CC2)o1	-6%	-9%	0%	4%	-4%
Cc1cc(C)cc(-n2c(SCC(=O)Nc3ccccc3)nc3c(oc4ccccc43)c2=O)c1	2%	-4%	.	.	.
Cc1ccc2c(=O)cc(C(=O)N(Cc3ccc(N(C)C)cc3)C3CCS(=O)(=O)C3)oc2c1 (stereo not drawn)	4%	-9%	.	.	.
CCCC(=O)N1c2nc(-c3ccco3)nn2C2(CCCCC2)[C@@H]2CCCC[C@@H]21	35µM*	-10%	.	.	.
N=c1sccn1CC(=O)Nc1cccc(S(N)(=O)=O)c1	-9%	-10%	-14%	7%	3%
Cc1c(CC(=O)NCCc2ccccc2)c(=O)oc2c(C)c3occ(C(C)(C)C)c3cc12	-10%	5%	.	.	.
COc1ccc2cc(-c3nc4ccc(C(=O)O)cc4[nH]3)c(=O)oc2c1	-8%	-6%	.	.	.

High-throughput results: PubChem, National Center for Advancing Translational Sciences (NCATS)
